Reference: PubChem BioAssay (NCI)
The panel holds about 83,000 compounds, 20% with a hit somewhere; the sample as a whole holds those more often.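 The endpoint reported here, percent growth, reads 100 for growth as untreated, 0 for no net growth and -100 for all cells dead.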 Values without a mark were called inactive. Calls of active or inactive are those of the source. The calls were made as follows: active = growth percent below 10; inactive = the rest.

Legend:
Experiment in all cases: NCI-60 one-dose screen, 48 h (100 = growth as untreated, 0 = no growth, -100 = all killed)
Conditions in all cases: 10 µM unless noted
SR leukemia = tested on: SR leukemia
RPMI-8226 leukemia = tested on: RPMI-8226 leukemia
OVCAR-8 ovarian = tested on: OVCAR-8 ovarian
OVCAR-5 ovarian = tested on: OVCAR-5 ovarian
SK-OV-3 ovarian = tested on: SK-OV-3 ovarian
IGROV1 ovarian = tested on: IGROV1 ovarian
OVCAR-3 ovarian = tested on: OVCAR-3 ovarian
HS 578T breast = tested on: HS 578T breast
NCI/ADR-RES ovarian = tested on: NCI/ADR-RES ovarian
OVCAR-4 ovarian = tested on: OVCAR-4 ovarian

Row | Compound | growth (SR leukemia) | growth (RPMI-8226 leukemia) | growth (OVCAR-8 ovarian) | growth (OVCAR-5 ovarian) | growth (SK-OV-3 ovarian) | growth (IGROV1 ovarian) | growth (OVCAR-3 ovarian) | growth (HS 578T breast) | growth (NCI/ADR-RES ovarian) | growth (OVCAR-4 ovarian)
1 | COc1cc(/C=C\c2cc(OC)c(OC)c(OC)c2)cc(N/C=C\C(=O)c2c[nH]c3ccccc23)c1OC | -36.8% (active) | -32.8% (active) | 33.8% | 35.3% | 90.1% | 40.5% | -93.6% (active) | 67.5% | 73.5% | 
2 | O=C(O)C(Cc1ccccc1)N1C(=O)/C(=C/C(Cl)=C/c2ccc([N+](=O)[O-])cc2)SC1=S (stereo not drawn) | 5.32% (active) |  | 12.1% | 137% | 83.4% | 36.3% | 10.7% | 44.6% | 68.7% | 7.24% (active)
3 | CC(C)(C)OC(=O)N1C/C(=C\c2cccs2)C(=O)/C(=C/c2cccs2)C1 | 55.5% |  | 87.8% | 109% | 90.1% | 83% | 104% | 93.3% | 96.3% | 82.2%
4 | C[N+](C)(C)c1ccc(CC2c3ccccc3-c3ccccc32)cc1 | 85% |  | 85.7% | 86.1% | 75.3% | 64.4% | 67% | 4.68% (active) | 107% | 85.2%
5 | COc1cccc(-n2cc(-c3nc(Cl)c4ccccc4n3)nn2)c1 | 97.9% |  | 109% | 109% | 117% | 96.5% |  | 110% | 97.4% | 98.7%
6 | OCc1c(-c2ccccc2)nc2sccn12 | 103% |  | 67.5% | 109% | 110% | 88.2% | 116% | 77.7% | 105% | 103%
7 | C=C1C(=O)O[C@H]2[C@H]1CC/C(COC(=O)NCCc1cccc(OC)c1)=C\CC[C@@]1(C)O[C@@H]21 | 0.839% (active) |  | 17.4% | 75.1% | 90.3% |  | -20% (active) | 57.9% | 80% | 39.9%
8 | CCC(c1ccc(OC)cc1)C(CC)c1ccc(OCC[N+](C)(C)C)cc1 (stereo not drawn) | 53.9% |  | 51.4% | 91% | 87.7% |  | 34.6% | 63.6% | 100% | 63.4%
9 | O=C1Nc2cc(Cl)ccc2Oc2cc(Oc3ccccc3)ccc21 | 20.7% |  | 88% | 83% | 47.4% | 63.3% | 27.6% | 43.3% | 18.9% | 71.5%
10 | NC(C(=O)O)C(O)c1ccc(OCc2ccccc2)c(OCc2ccccc2)c1 (stereo not drawn) | 92.3% |  | 99.6% | 101% | 103% |  | 106% | 93.4% | 93.3% | 107%
11 | O=C(Nc1ccc(F)cc1)c1cc([N+](=O)[O-])ccc1O | 83.7% |  | 76.2% | 86.1% | 84% | 66.3% | 56.1% | 64% | 72.9% | 70.5%
12 | Nc1c(C(=O)Nc2cccc(C(F)(F)F)c2)sc2nc3c(cc12)CCCCC3 | 33.3% |  | 21.3% | 35.5% | -21.4% (active) | -17.4% (active) | 3.45% (active) | 16.6% | 17.1% | 
13 | C#CCN1C(=O)/C(=c2\sc3n(c2=O)NC2C(N=3)N(CC)C(=O)N2CC)c2ccccc21 (stereo not drawn) | 15.5% |  | 66.9% | 73.8% |  | 66% | 23.1% | 56.6% | 41.7% | 51.9%
14 | CCCn1c(=S)sc2c(Cl)nc(C)nc21 | 123% |  | 105% | 109% | 90.5% |  | 88.6% | 36.8% | 106% | 85.5%
15 | CCN(C(=O)c1cc2ncccc2[nH]1)[C@H]1CCC[C@@H](NCc2cccc(F)c2)C1 | 99.6% |  | 103% | 81.6% | 103% | 91.1% | 95.7% | 109% | 89.1% | 104%
